PubChem BioAssay (NCI)
About 83,000 compounds went through this panel and 20% of them were active in at least one assay; those are over-represented in the sample as a whole.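 For each line, cells grew in 96-well plates with the test compound present at a single concentration for 48 hours.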 Unmarked numbers belong to inactive results. Activity calls are given as the source filed them. Rule for the calls: active = growth percent below 10; inactive = the rest.

Test system: NCI-H522 lung
Test: NCI-60 one-dose screen, 48 h (100 = growth as untreated, 0 = no growth, -100 = all killed)
Details: 10 µM unless noted

Row | SMILES | growth
1 | Cc1cccc(-c2nc(Nc3ccc4ncsc4c3)c3ccccc3n2)n1 | 56%
2 | COc1ccc(-c2cc(-c3ccccc3)nc(N3CCN(CCNc4ccnc5cc(Cl)ccc45)CC3)n2)cc1 | 2.04% (active)
3 | N#Cc1cccc(C2C3=C(COC3=O)N(CCO)c3cc4c(cc32)OCO4)c1 (stereo not given) | 17%
4 | CCN1C(=O)N(CC)C2C1NC(=S)N2/N=C/c1ccc(OC)cc1 (stereo not given) | 16.8%
5 | Nc1[nH]c(=S)nc2oc(-c3ccccc3)c(-c3ccccc3)c12 | 94.8%
6 | N=C(N)c1ccc(-c2ccc(-c3cc(Cl)cc(Cl)c3)s2)nc1 | 34.1%
7 | c1ccc2c(c1)CCCc1nnc3nc4ccccc4n3c1-2 | 55.6%
8 | Nc1[nH]n2cc(-c3ccc(F)cc3)nc2c1N=Nc1ccc(S(N)(=O)=O)cc1 | 55.3%
9 | CNC(C)[C@H]1CCC2C3CC=C4C(=O)[C@@H](NC(=O)C=C(C)C)CC[C@]4(C)C3CC[C@@]21C (stereo not given in full) | 58.5%
10 | COc1ccc2c(c1)/C(=N/c1n[nH]c(=S)s1)C(=O)N2 | 76.3%
11 | Cc1ccc(-c2nc(SCc3nc4cc(Cl)c(Cl)cc4[nH]3)[nH]c(=O)c2C#N)cc1 | 89.1%
12 | COc1ccc2c(c1)c(/C(O)=C1\COC(=O)C1=O)cn2Cc1ccc(F)cc1 | 73.9%
13 | O=C1/C(=C2\SC(=S)N(C3CC3)C2=O)SC(=S)N1C1CC1 | 91.9%
14 | C#CC#CC#CC#CC#CC#CC#CC#CCC1OC[C@H](COC(=O)O[C@@H](C(=O)O[C@H]2C[C@@]3(O)[C@@H](OC(=O)c4ccccc4)[C@@H]4[C@]5(OC(C)=O)CO[C@@H]5C[C@H](O)[C@@]4(C)C(=O)[C@H](OC(C)=O)C(=C2C)C3(C)C)[C@@H](NC(=O)c2ccccc2)c2ccccc2)O1 (stereo not given in full) | 42.4%
15 | Cc1nnc(-c2ccc3c(c2)nc(/C=C/c2ccccc2)n3C2CCCCC2)o1 | 68.6%
16 | Nc1nc(N)c2c(n1)NC(c1ccc(Cl)cc1)C1CCc3ccccc3C1=N2 (stereo not given) | 76.7%
17 | Fc1ccc(Cn2cc(CSc3nc4ccccc4o3)nn2)cc1 | 83.4%
18 | CC(C)(C)c1cc(Cl)c(O)c(CNCCO)c1 | 106%
19 | Nc1nc2c(c3ncccc13)C(c1cccc(Cl)c1)Cc1ncccc1-2 (stereo not given) | -14.5% (active)
20 | COc1ccc(C(=O)N2c3ccccc3Sc3ccccc32)c(C(F)(F)F)c1 | 2% (active)

Row | SMILES | growth
21 | Cc1ccc(C(=O)c2ccc(CC(=O)NN3C(=O)c4ccccc4C3=O)n2C)cc1 | 88.1%
22 | C=C1C(=O)O[C@H]2[C@H]1CC/C(Cn1cc(CCC)nn1)=C\CC[C@@]1(C)O[C@@H]21 | -70.7% (active)
23 | O=C(/C=C/c1ccccc1)c1ccc(Nc2nc(Nc3ccc(F)cc3)nc(Nc3ccc(Cl)cc3)n2)cc1 | 87.6%
24 | N#Cc1cccc(C2C3=C(COC3=O)N(CCO)c3cc4c(cc32)CCC4)c1 (stereo not given) | -3.91% (active)
25 | CCN1C(=O)N(CC)C2Nn3c(s/c(=C\c4ccccc4Br)c3=O)=NC21 (stereo not given) | -12.8% (active)
26 | Cc1ccc(C=C2C(=O)NC(=O)NC2=O)cc1 | 85.9%
27 | Cc1cccc(N2CCC(=O)NC2=S)c1 | 97%
28 | N#C/C(=C\c1ccc(-c2cccc(C(F)(F)F)c2)o1)c1ccccc1 | 84.6%
29 | N#C/C(=C\c1ccc([N+](=O)[O-])cc1)n1nnc2cc(F)c(F)cc21 | 36.9%
30 | CC/C=C\CCC/C=C1/C(=O)C=C[C@@H]1C/C=C\CCCC(=O)OC | 11.7%
31 | CN(C)c1ccc(/C=C(\C#N)c2cc3ccccc3[nH]2)cc1 | -9.55% (active)
32 | O=C(Nc1ccc(Br)cc1)C1=NCCCCN1 | 82.9%
33 | CNC(=O)c1cc(Oc2cccc3nc(NC(=O)Nc4cc(C(F)(F)F)ccc4Cl)ccc23)ccn1 | 94%
34 | COc1cccc(CCNc2ncnc3c2ncn3Cc2nnc3c4ccccc4c(Cl)nn23)c1 | 5.17% (active)
35 | CCOC(=O)c1c(C)nc2c(c1N)/C(=C/c1ccc(OC)cc1)C(=O)N2Cc1ccccc1 | 66.3%
36 | O=S(=O)(NCCNc1nccc(-c2c(-c3ccc(F)c(O)c3)nc3sccn23)n1)c1ccc(F)cc1 | 28.5%
37 | S=C(c1ccc2c(c1)OCO2)N1CCN(c2cccc(Cl)c2)CC1 | 2.22% (active)
38 | CN1CCN(CCOc2ccc(-c3cnc4c(-c5ccc(F)cc5)cnn4c3)cc2)CC1 | 64.1%
39 | O=C(Cc1ccc(/C=C/C(=O)c2ncc[nH]2)cc1)Nc1cc(C(F)(F)F)cc(C(F)(F)F)c1 | 96.6%
40 | CCN(CC)c1ccc(/C=N/NC(=O)Cc2ccc(Nc3ccnc(C(F)(F)F)c3)cc2)c(O)c1 | 33.9%
